Experimental data reported in PubChem BioAssay (NCI).
Compounds without any hit were thinned out: in the full panel of roughly 79,000, 15% have a hit. A number with no mark means an inactive call. Calls of active or inactive are those of the source. Rule as the data show it: active = growth inhibition above about 70%; inactive = the rest.

Test: NCI Yeast Anticancer Drug Screen. Data for the sgs1 strain (AID 173);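 also: 0% = growth of vehicle-only control cultures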
Details: S. cerevisiae sgs1 mutant, hits give high values
Experimental: Growth inhibition of yeast strains with defined genetic alterations is measured as a screen for potential anti-cancer activity. Selected strains with alterations in DNA damage repair or cell cycle control were exposed to compounds and growth inhibition was measured relative to vehicle treated controls. The strain used in this assay is sgs1

Compound | growth inhibition (at 1.2 µM) [%] | growth inhibition (at 3.7 µM) | growth inhibition (at 11.0 µM) | growth inhibition (at 33.0 µM) | growth inhibition (at 100.0 µM)
C#CCN(Cc1ccc2nc(N)[nH]c(=O)c2c1)c1ccc(C(=O)NC(CCC(=O)O)C(=O)O)cc1 (stereo not given) | 24 | 35% | 36% | 64% | 75% (active)
CC(C)(C)c1ccc(NS(=O)(=O)c2ccc(N)cc2)cc1 | 3 | 6% | 14% | 17% | 60%
CNCCCNc1c2ccccc2nc2cccc([N+](=O)[O-])c12 | 67 | 84% (active) | 92% (active) | 92% (active) | 95% (active)
O=C(Nc1ccc(Cl)cc1)Nc1nnc2nc(C(C(=O)c3cccc([N+](=O)[O-])c3Cl)c3nc4nnc(NC(=O)Nc5ccc(Cl)cc5)n4[nH]c3=O)c(=O)[nH]n12 | -1 | 0% | -2% | 1% | 60%
CC(=O)OCC1OC2OC(=O)NC2C(OC(C)=O)C1OC(C)=O (stereo not given) | -3 | -3% | -2% | -1% | 0%
Cc1cccc2c1nc1ccc(Cl)cc1[n+]2C | 3 | 13% | 89% (active) | 97% (active) | 97% (active)
Cc1cccc(C(C)(C)C)c1NC(=O)C(C#N)C1=C(Cl)C(=O)c2ccccc2C1=O (stereo not given) | -2 | 9% | 45% | 98% (active) | 97% (active)
O=c1c2ccccc2nc(-c2ccccc2)n1O | 32 | 48% | 93% (active) | 97% (active) | 97% (active)
